This is part of a sample that, as a whole, favours compounds with a hit. Of some 83,000 tested, about 20% had one in any assay.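 Each cell line was grown in a 96-well plate and treated with one concentration of compound for 48 hours. Values below 10 were considered active.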 Values without a mark were called inactive. Active and inactive are the calls of the source.
Tests used:
Assay in all cases: NCI-60 one-dose screen, 48 h (100 = growth as untreated, 0 = no growth, -100 = all killed)
Details in all cases: 10 µM unless noted
DU-145 prostate = tested on: DU-145 prostate
K-562 leukemia = tested on: K-562 leukemia
MALME-3M melanoma = tested on: MALME-3M melanoma
MDA-MB-231 breast = tested on: MDA-MB-231 breast
RXF 393 renal = tested on: RXF 393 renal
SF-268 CNS = tested on: SF-268 CNS
SF-295 CNS = tested on: SF-295 CNS
SF-539 CNS = tested on: SF-539 CNS
UACC-257 melanoma = tested on: UACC-257 melanoma
M14 melanoma = tested on: M14 melanoma
HCT-15 colon = tested on: HCT-15 colon
HT29 colon = tested on: HT29 colon
SNB-75 CNS = tested on: SNB-75 CNS
SNB-19 CNS = tested on: SNB-19 CNS
U251 CNS = tested on: U251 CNS
PC-3 prostate = tested on: PC-3 prostate
SK-MEL-5 melanoma = tested on: SK-MEL-5 melanoma
UACC-62 melanoma = tested on: UACC-62 melanoma
LOX IMVI melanoma = tested on: LOX IMVI melanoma
SK-MEL-28 melanoma = tested on: SK-MEL-28 melanoma

Compound	growth (DU-145 prostate)	growth (K-562 leukemia)	growth (MALME-3M melanoma)	growth (MDA-MB-231 breast)	growth (RXF 393 renal)	growth (SF-268 CNS)	growth (SF-295 CNS)	growth (SF-539 CNS)	growth (UACC-257 melanoma)	growth (M14 melanoma)	growth (HCT-15 colon)	growth (HT29 colon)	growth (SNB-75 CNS)	growth (SNB-19 CNS) [%]	growth (U251 CNS)	growth (PC-3 prostate)	growth (SK-MEL-5 melanoma)	growth (UACC-62 melanoma)	growth (LOX IMVI melanoma)	growth (SK-MEL-28 melanoma) [%]
COc1ccc(C2=NN3C(C2)c2cc(Br)ccc2OC3c2ccncc2)cc1 (stereo not given)	96.4%	74.8%	94%	85%	95.4%	66.2%	86.5%	86.2%	86.2%	86.8%	73.1%	109%	78.8%	81.4	75.3%	63.2%	93.2%	71.5%	62%	105
FC(F)(F)c1cccc(-c2nnn(Cc3cc(-c4cccc(Cl)c4)no3)n2)c1	113%	113%	97.5%	117%	109%	99.1%	111%	102%	96.3%	101%	105%	103%	88.9%	97.7	104%	104%	101%	103%	99.4%	112
N#C/C(=C\c1cccc2cnccc12)N1N=NC2C=CC=CC21 (stereo not given)	8.33% (active)	12.4%	36%	9.44% (active)	-17.1% (active)	56.6%	98.4%	45.7%	46.9%	32.6%	13.5%	12.7%	7.27% (active)	66	70.6%	47.9%	46.4%	37.1%	11.7%	43.8
CCOc1cc(\C=N/N=C(N)/C(N)=N\N=C/c2ccc(O)c(OCC)c2)ccc1O	111%	83%	123%	94.7%	95.9%	98.1%	106%	112%	108%	113%	101%	-46.5% (active)	116%	109	95.8%	82.4%	94.2%	95.3%	103%	103
COc1cc(OC)cc(C(=O)Nc2cnc(Nc3ccc(N4CCOCC4)nc3)nc2Oc2ccc(C(F)(F)F)cc2)c1	78.8%	97%	57.2%	44%	76.5%	78.7%	77%	34%	16.7%	93.1%	75.4%	46.8%	-14.5% (active)	44.1	65.6%	71.4%	93%	76.3%	69.7%	98.9
COCCn1cc(-c2nc(-c3cc4cccnc4n3C)cs2)c2cc(OC)ccc21	76.7%	9.5% (active)	108%	27.5%	78.3%	71.3%	66.1%	66.9%	74.3%	63.7%	32.1%	48.2%	47.7%	87.4	59%	16.1%	26.7%	61.7%	38.2%	88.3
Cc1nc2c(c(-c3ccccc3)n1)Cc1c(ccc3ccccc13)O2	115%	132%	126%	83%	105%	94.8%	112%	96.7%	113%	104%	107%	89.1%	92.2%	110	102%	87.5%	70.8%	83.8%	91.5%	107
Cc1c(Cl)cccc1NC(=O)c1sc2nc3c(cc2c1N)CCCC3	39.9%	13.7%	67.7%	49.5%	40%	49.3%	8.07% (active)	4.43% (active)	37.7%	25.3%	24.1%	8.28% (active)	29.6%	32.6	21%	42.1%	31%	17.3%	39.1%	68.6
O=c1[nH]c(CN2CCN(c3ccccc3)CC2)nc2c(Br)cc(Br)cc12	114%	97.6%	109%	115%	101%	108%	91.8%	111%	96.2%	113%	71.5%	105%	95.8%	108	101%	103%	109%	84.4%	99.7%	108
CCOC(=O)c1ccc2c(c1)[n+](=O)c(C(C)=O)c(C(F)(F)F)n2[O-]	-88.5% (active)	-76.7% (active)	-40% (active)	22.2%	31.6%	-51.8% (active)	23%	29.7%	-37.1% (active)	8.64% (active)	-36% (active)	-0.876% (active)	25.6%	17.4	6.13% (active)	-45.7% (active)	-94.3% (active)	2.99% (active)	-59.7% (active)	27.9
Cc1nn(-c2ccccc2)c(Oc2ccccc2)c1/C=N/NC(=O)Cn1c(=O)sc2ccccc21	76.1%	25.2%	52.7%	53.6%	70.6%	55%	45.3%	71.4%	66.1%	56.2%	56.7%	46.8%	48.6%	61.1	51.3%	44.5%	-47.7% (active)	52.1%	48.7%	87.5
CCN1C(=O)N(CC)C2C1NN=c1s/c(=C\c3ccc(F)cc3)c(=O)n12 (stereo not given)	-11.2% (active)	8.05% (active)	49.9%	24.1%	5.29% (active)	53.3%	13.6%	-14.9% (active)	56%	12.6%	13.9%	3.48% (active)	-1.81% (active)	28	9.98% (active)	25.4%	16.8%	28.8%	20%	63
O=[N+]([O-])c1ccc(Oc2cccc3c(Oc4ccc([N+](=O)[O-])cc4[N+](=O)[O-])cccc23)c([N+](=O)[O-])c1	107%	95.1%	105%	63.7%	96.4%	85%	99.9%	96.3%	91.6%	93.3%	100%	97%	81.6%	84.7	87%	79.7%	86.7%	76.5%	78.4%	110
Cc1nc2cccc(NCc3ccc(C(=O)NO)cc3)c2c(=O)n1-c1ccccc1	26.7%	18.7%	35.3%	48.2%	28.2%	54%	16%	15.1%	53.4%	32.8%	31.3%	26.4%	42.6%	40.8	-16.7% (active)	27%	8.27% (active)	-17.7% (active)	26.6%	35.7
O=C(/C=C/c1ccc(Cl)cc1)c1ccc(Nc2ccnc3cc(Cl)ccc23)cc1	145%	27.8%	79.9%	48.4%	-41.4% (active)	164%	9.54% (active)	122%	93.4%	84.5%	56.1%	30.6%	92.5%	99.7	52.7%	70.9%	53.3%	92.8%	83.3%	104
C=C(C)Cn1c(SCC(=O)c2cccs2)nc2sc3c(c2c1=O)CCCC3	50.9%	41%	71.5%	65.5%	52.2%	42.2%	42.2%	39.3%	81.5%	77.6%	22.7%	38.9%	62.6%	45.1	36.3%	48.6%	36.4%	44.8%	4.51% (active)	55.3

Reference: PubChem BioAssay (NCI)
